Experimental data published in PubChem BioAssay.
Calls of active or inactive are those of the source.

Tests used:
Albumin (Bos taurus) = Albumin (Bos taurus) (UniProt P02769); assay: bovine serum albumin binders on microarray, profiling panel, artefact control for SMM control protein annotation, biochemical, small-molecule microarray, Alexa647 label, 635/667 nm fluorescence (AID 1118); settings: BSA-A647 binding, fluorescence 635 nm, higher = more signal;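 also: score merges 667 nm emission intensity and signal-to-noise per printed compound spot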
[1] = small-molecule microarray binders of probe aXIP, primary screen, biochemical, NeuroSMM set, 635/667 nm fluorescence (AID 1119); settings: higher = more signal, called active from +8 up or from −8 down;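 also: probe is the protein aXip251-270 applied at 1 µg/mL to compound-printed slides; binding of probe to printed compounds measured as 667 nm fluorescence plus signal to noise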
[2] = small-molecule binders of probe aNOTCH3, primary screen, biochemical, small-molecule microarray, 635/667 nm fluorescence (AID 1120); settings: higher = more signal;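 also: probe is a biotin-tagged antibody raised against NOTCH3 rather than NOTCH3 protein; score merges spot fluorescence near 667 nm with spot signal to noise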
[3] = small-molecule binders of probe aNOTCH2, primary screen, biochemical, small-molecule microarray, 635/667 nm fluorescence (AID 1121); settings: higher = more signal;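 also: score merges feature fluorescence read at 667 nm with its signal to noise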
[4] = molecular target: Carbonic anhydrase 2 (Homo sapiens) (UniProt P00918); assay: CAII small-molecule binders, profiling panel, biochemical, small-molecule microarray, Alexa647-labelled CAII (AID 1122); settings: CAII-A647 binding fluorescence, higher = more signal
[5] = COS7 lysate on small-molecule microarray, probe aHis, 635 nm (AID 1123); settings: COS7 cell lysate, fluorescence, higher = more signal;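 also: z-score combines 667nm fluorescence intensity with signal-to-noise per printed compound spot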
[6] = compound binding in COS7 lysate, probe aLAP1, primary screen, cell lysate, small-molecule microarray (AID 1124); settings: probe aLAP1, fluorescence, higher = more signal;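 also: lysate comes from COS7 cells expressing LAP1 and is applied at 0.3 µg/mL; score merges spot fluorescence near 667 nm with signal-to-noise over triplicate slides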
Sam68 (KHDRBS1) = assay: Sam68 small-molecule binders, primary screen, biochemical, small-molecule microarray, 635 nm fluorescence (AID 1125); settings: small-molecule microarray binding, higher = more signal;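 also: score merges 667 nm channel intensity with signal to noise over triplicate slides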
[7] = test system: Chordin-like protein 2 (CHRDL2); assay: CHRDL2 small-molecule binders, primary screen, biochemical, small-molecule microarray, 635 nm fluorescence (AID 1126); settings: small-molecule microarray binding, fluorescence 635 nm; higher = more signal;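 also: printed compound slides probed with Chrdl2 protein at 4 µg/mL for 1 h at 4 C; score merges 667 nm emission intensity with signal to noise over three replicate slides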
[8] = molecular target: Concanavalin-A (Canavalia ensiformis) (UniProt P02866); assay: ConA small-molecule binders, primary screen, artefact control for SMM control protein annotation, biochemical, small-molecule microarray, Alexa647 label, 635 nm (AID 1127); settings: ConA-A647 binding fluorescence, higher = more signal;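 also: z combines 667 nm emission intensity with signal-to-noise across three replicate slides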
[9] = anti-His antibody binders, primary screen, artefact control for SMM control protein annotation, biochemical, small-molecule microarray, 635 nm fluorescence (AID 1128); settings: anti-His Alexa647 antibody binding, higher = more signal;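 also: score merges feature fluorescence with signal-to-noise for each printed compound spot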
[10] = test system: Human papillomavirus type 1a E7 protein (residues 1-88); assay: HPV1a E7 small-molecule binders, primary screen, biochemical, small-molecule microarray, residues 1-88, 635 nm (AID 1129); settings: small-molecule microarray binding, fluorescence 635 nm; higher = more signal
[11] = molecular target: Focal adhesion kinase 1 (Homo sapiens) (UniProt Q05397); assay: small-molecule microarray binders of FAK, primary screen, biochemical, 635/667 nm fluorescence, BSA, DTT (AID 1130); settings: PTK2 binding, 635 nm fluorescence, higher = more signal;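 also: composite of spot emission at 667 nm and signal to noise over triplicate slides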
[12] = test system: Fibrinogen (Alexa647-labelled); assay: fibrinogen binders on compound microarrays, profiling panel, artefact control for SMM control-protein annotation, biochemical, small-molecule microarray, 635/667 nm fluorescence (AID 1131); settings: fibrinogen-A647 binding fluorescence, higher = more signal;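 also: z-score merges 667 nm fluorescence with per-spot signal-to-noise over triplicate slides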
[13] = molecular target: Follistatin (Homo sapiens) (UniProt P19883); assay: follistatin binders on small-molecule microarrays, primary screen, biochemical, small-molecule microarray, 635/667 nm fluorescence (AID 1132); settings: FST binding, 635 nm fluorescence, higher = more signal
[14] = molecular target: Fibroblast growth factor 2 (Homo sapiens) (UniProt P09038); assay: FGF2 binders on small-molecule microarrays, primary screen, biochemical, small-molecule microarray, 635/667 nm fluorescence (AID 1133); settings: small-molecule microarray binding, FGF2, fluorescence 635/667; higher = more signal
[15] = mitochondrial membrane potential change in A549 cells, profiling panel, cell-based, JC-1 fluorescence, basal, 24 h, 100 nL (AID 1138); settings: higher = more signal;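 also: A549 lung adenocarcinoma cells under basal conditions with no added stimulus; test concentration not given here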
Lefty1 = Lefty1 binders on small-molecule microarrays, primary screen, biochemical, small-molecule microarray, 635/667 nm fluorescence (AID 1139); settings: small-molecule microarray binding, fluorescence 635/667; higher = more signal
[16] = test system: wheat germ agglutinin (Triticum aestivum), Alexa647-labelled; assay: wheat germ agglutinin binders on compound microarrays, profiling panel, artefact control for SMM control-protein annotation, biochemical, small-molecule microarray, 635/667 nm fluorescence (AID 1140); settings: WGA-A647 binding, 635 nm fluorescence, higher = more signal;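 also: score merges 667 nm feature emission with signal to noise over triplicate slides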
[17] = molecular target: Luciferin 4-monooxygenase (Photinus pyralis) (UniProt P08659); assay: firefly luciferase enzyme inhibitors, primary screen, biochemical, luminescence, purified enzyme, 2006 set (AID 1141); settings: SteadyGlo luminescence, 30 min, higher = more signal, called active from +8 up or from −8 down;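 also: cell-free assay with purified firefly luciferase at 100 ng per well in PBS; test concentration not given here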
Sequence of Luciferin 4-monooxygenase (Photinus pyralis) (P08659 whole entry, looked up): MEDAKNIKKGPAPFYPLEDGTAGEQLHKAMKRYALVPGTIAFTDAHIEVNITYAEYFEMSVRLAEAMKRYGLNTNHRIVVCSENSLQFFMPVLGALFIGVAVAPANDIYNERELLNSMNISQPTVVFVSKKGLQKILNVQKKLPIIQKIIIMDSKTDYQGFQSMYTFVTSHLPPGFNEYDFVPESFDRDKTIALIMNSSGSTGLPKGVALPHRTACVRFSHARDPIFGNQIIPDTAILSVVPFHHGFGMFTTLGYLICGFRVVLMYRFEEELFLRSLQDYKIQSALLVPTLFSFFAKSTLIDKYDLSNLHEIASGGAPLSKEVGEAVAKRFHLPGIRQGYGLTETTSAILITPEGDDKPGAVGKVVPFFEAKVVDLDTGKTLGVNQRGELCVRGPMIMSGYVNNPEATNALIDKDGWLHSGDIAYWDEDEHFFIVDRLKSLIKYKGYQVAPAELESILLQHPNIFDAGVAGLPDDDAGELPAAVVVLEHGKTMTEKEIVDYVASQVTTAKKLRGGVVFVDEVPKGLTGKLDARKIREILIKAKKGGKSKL

Sequence of Concanavalin-A (Canavalia ensiformis) (P02866 whole entry, looked up): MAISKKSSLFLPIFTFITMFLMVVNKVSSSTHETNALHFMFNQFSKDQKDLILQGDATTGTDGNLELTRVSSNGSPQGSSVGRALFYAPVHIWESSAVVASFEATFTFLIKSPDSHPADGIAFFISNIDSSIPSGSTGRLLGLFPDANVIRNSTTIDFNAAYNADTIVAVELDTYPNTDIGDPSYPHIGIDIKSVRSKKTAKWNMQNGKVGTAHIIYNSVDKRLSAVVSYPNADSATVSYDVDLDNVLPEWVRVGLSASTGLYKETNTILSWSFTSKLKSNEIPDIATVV
Sequence of Follistatin (Homo sapiens) (P19883 whole entry, looked up): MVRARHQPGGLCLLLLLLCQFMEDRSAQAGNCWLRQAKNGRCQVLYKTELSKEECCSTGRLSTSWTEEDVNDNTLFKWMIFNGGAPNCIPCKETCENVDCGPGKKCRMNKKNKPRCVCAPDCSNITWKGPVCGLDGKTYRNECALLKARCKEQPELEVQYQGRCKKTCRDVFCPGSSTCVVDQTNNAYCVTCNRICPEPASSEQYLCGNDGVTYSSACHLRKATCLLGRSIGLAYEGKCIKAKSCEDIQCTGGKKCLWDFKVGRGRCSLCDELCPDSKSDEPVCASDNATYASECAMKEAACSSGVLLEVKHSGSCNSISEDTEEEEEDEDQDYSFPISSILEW
Sequence of Albumin (Bos taurus) (P02769 whole entry, looked up): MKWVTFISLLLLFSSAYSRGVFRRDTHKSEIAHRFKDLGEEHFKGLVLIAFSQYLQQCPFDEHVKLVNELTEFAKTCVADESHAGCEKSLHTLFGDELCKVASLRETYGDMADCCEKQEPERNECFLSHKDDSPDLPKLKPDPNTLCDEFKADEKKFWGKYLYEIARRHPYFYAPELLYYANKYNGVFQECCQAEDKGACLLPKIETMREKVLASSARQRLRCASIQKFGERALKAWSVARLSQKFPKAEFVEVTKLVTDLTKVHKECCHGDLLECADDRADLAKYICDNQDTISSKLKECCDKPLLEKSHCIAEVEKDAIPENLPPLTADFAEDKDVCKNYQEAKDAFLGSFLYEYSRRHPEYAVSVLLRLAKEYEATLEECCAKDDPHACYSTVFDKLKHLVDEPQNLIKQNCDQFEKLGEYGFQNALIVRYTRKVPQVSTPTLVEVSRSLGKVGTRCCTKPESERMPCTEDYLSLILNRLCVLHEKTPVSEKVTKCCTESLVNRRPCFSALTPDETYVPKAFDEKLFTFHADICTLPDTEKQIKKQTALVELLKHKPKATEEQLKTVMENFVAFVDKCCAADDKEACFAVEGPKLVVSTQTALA
Sequence of Focal adhesion kinase 1 (Homo sapiens) (Q05397 whole entry, looked up): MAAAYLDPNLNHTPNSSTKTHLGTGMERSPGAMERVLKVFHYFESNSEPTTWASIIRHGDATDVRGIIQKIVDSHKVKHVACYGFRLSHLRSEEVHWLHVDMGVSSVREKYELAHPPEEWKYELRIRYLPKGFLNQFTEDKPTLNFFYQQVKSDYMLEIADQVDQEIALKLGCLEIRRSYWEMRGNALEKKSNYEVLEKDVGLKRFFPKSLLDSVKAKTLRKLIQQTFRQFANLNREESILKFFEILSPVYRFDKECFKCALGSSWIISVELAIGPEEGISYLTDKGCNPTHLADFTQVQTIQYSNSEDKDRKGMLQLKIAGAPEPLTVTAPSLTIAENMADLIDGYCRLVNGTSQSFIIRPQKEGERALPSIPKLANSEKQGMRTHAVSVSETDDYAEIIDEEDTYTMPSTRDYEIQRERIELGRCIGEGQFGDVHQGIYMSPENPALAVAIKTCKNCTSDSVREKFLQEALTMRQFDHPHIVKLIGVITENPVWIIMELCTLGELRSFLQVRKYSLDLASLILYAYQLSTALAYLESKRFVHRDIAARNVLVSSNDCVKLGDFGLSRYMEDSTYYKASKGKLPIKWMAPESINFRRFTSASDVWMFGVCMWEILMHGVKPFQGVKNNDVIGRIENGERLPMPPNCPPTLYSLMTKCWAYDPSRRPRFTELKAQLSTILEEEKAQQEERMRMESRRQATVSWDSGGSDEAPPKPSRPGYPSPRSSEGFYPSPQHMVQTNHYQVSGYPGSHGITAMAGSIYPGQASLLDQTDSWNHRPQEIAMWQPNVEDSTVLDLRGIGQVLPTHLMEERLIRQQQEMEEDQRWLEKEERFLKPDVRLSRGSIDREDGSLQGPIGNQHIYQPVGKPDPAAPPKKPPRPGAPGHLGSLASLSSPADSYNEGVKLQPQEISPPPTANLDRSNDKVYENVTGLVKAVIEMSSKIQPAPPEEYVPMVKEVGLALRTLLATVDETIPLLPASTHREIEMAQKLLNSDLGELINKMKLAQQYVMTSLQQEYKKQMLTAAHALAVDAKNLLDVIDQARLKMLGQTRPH
Sequence of Fibroblast growth factor 2 (Homo sapiens) (P09038 whole entry, looked up): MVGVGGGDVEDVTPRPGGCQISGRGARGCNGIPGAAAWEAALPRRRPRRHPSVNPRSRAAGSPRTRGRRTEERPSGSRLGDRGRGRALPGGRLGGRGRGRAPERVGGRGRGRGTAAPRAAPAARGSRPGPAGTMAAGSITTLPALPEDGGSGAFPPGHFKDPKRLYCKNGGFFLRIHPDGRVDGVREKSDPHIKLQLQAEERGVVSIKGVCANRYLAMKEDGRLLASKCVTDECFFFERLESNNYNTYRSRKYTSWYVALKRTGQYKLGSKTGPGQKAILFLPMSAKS

Row | Compound | composite z-score (Albumin (Bos taurus)) | composite Z-score [1] | composite z-score [2] | composite z-score [3] | composite z-score [4] | composite z-score [5] | composite z-score [6] | composite z-score (Sam68 (KHDRBS1)) | composite z-score [7] | composite z-score [8] | composite z-score [9] | composite z-score [10] | composite z-score [11] | composite z-score [12] | composite z-score [13] | composite z-score [14] | z-score [15] | composite z-score (Lefty1) | composite z-score [16] | z-score [17]
1 | O=C1C[C@]2(c3ccc([N+](=O)[O-])cc3)C(=O)N(CC(F)(F)F)c3cc(CO)ccc3[C@H]2N1CC12CC3CC(CC(C3)C1)C2 | -0.0746 | -0.171 (inactive) | -0.0362 | -0.168 | 0.499 | 1.15 | -0.221 | -0.0575 | 0.167 | 0.556 | -0.239 | -0.369 | 0.0419 | -1.16 | 0.77 | 0.0808 | 0.297 | 0.551 | 0.122 | 1.09 (inactive)
2 | COc1ccc(C#Cc2ccc3c(c2)[C@]2(C(=O)N3)[C@H](C(=O)NC[C@H](O)c3ccccc3)[C@H]3C(=O)O[C@H](c4ccccc4)[C@H](c4ccccc4)N3[C@@H]2c2ccc(OCCO)cc2)cc1 | 0.265 | 0.53 (inactive) | 0.196 | -0.125 | 0.357 | 1.97 | 0.635 | 1.33 | 0.473 | 1.17 | 0.408 | 0.991 | 0.303 | 0.964 | 1.36 | 1.19 | -1.96 | 1.22 | 1.13 | -1.58 (inactive)
3 | COCCOC(=O)N1C(=O)[C@@]2(c3ccccc31)[C@H](C(=O)NC[C@H](O)c1ccccc1)[C@H]1C(=O)O[C@H](c3ccccc3)[C@H](c3ccccc3)N1[C@@H]2c1ccc(OCCO)cc1 | 0.605 | -0.404 (inactive) | 0.267 | -0.0959 | 0.492 | 1.53 | -0.0994 | 1.3 | 1.22 | 1.12 | 0.791 | 1.15 | 0.367 | 0.715 | 1.47 | 1.77 | -0.542 | 1.58 | 0.387 | 0.888 (inactive)
4 | O=C1O[C@@H](c2ccccc2)[C@@H](c2ccccc2)N2[C@@H](c3ccc(OCCO)cc3)[C@]3(C(=O)Nc4ccccc43)[C@@H](C(=O)Nc3nc4ccccc4s3)[C@H]12 | 0.915 | 0.755 (inactive) | 0.372 | -0.0028 | 0.593 | 2.45 | 0.262 | 1.3 | 0.477 | 1.11 | 2.11 | 1.26 | 0.645 | 1 | 1.21 | 0.79 | -2.13 | 1.28 | 0.958 | -9.09 (active)
5 | COCCOC(=O)N1C(=O)[C@@]2(c3ccccc31)[C@H](c1ccc(O)cc1)N1[C@H](c3ccccc3)[C@H](c3ccccc3)OC(=O)[C@H]1[C@@H]2C(=O)N1CCc2cc(OC)c(OC)cc2C1 | -0.361 | 2.47 (inactive) | 0.128 | 0.0712 | 0.136 | 1.76 | 0.288 | 1.32 | 1.44 | 1.13 | 1.7 | 0.848 | 0.341 | 0.107 | 1.35 | 1.85 | 0.355 | 1.14 | 0.216 | -0.704 (inactive)
6 | C=CCNC(=O)[C@H]1[C@@H]2C(=O)O[C@@H](c3ccccc3)[C@@H](c3ccccc3)N2[C@@H](c2ccc(O)cc2)[C@]12C(=O)N(C(=O)OCCOC)c1ccc(C#CCCO)cc12 | 0.534 | -0.228 (inactive) | -0.155 | -0.0942 | 0.701 | 2.1 | 0.881 | 1.08 | -0.445 | 0.903 | 1.03 | -0.0757 | 0.38 | 0.288 | 0.448 | 0.748 | 0.956 | -0.0874 | -0.163 | -0.923 (inactive)
7 | C=CCC(OC(C)=O)[C@@H]1[C@@H](N(Cc2ccc(-c3ccccc3)cc2)C(=O)Cc2ccc(F)cc2)c2cc(OCCCO)ccc2N1C(=O)c1ccc2ccccc2n1 (stereo not given in full) | 0.59 | -1.01 (inactive) | 0.0653 | -0.0796 | -0.161 | 0.164 | 0.0508 | -0.0112 | 0.255 | -0.526 | -0.26 | -0.0475 | -0.312 | 0.165 | 0.177 | 0.253 | 1.94 | -0.192 | 0.216 | -1.26 (inactive)
8 | CC(C)C[C@@H]1NC(=O)[C@H]2C[C@@H](C(=O)NCCCCCCNC(=O)CS)[C@@H](c3cccc(OCCO)c3)N2C1=O | -0.641 | 0.156 (inactive) | 0.0493 | -0.132 | 0.338 | 1.68 | 0.995 | 1.22 | 1.41 | 1.17 | 1.19 | 1.21 | 0.236 | 0.855 | 1.43 | 1.64 | 1 | 1.57 | 0.96 | -1.05 (inactive)
9 | C=C(C(=O)CC[C@H](OC(C)=O)c1ccc(OCCO)cc1)C(C)C | 0.531 | 0.277 (inactive) | 0.0569 | -0.132 | 0.708 | 0.354 | 1.15 | 0.564 | 0.615 | 0.846 | 0.772 | -0.02 | -0.381 | 0.711 | 1.4 | 0.911 | -0.217 | 1.45 | 0.0674 | -0.503 (inactive)
10 | O=C1O[C@@H](c2ccccc2)[C@@H](c2ccccc2)N2[C@@H](c3ccc(O)cc3)[C@]3(C(=O)Nc4ccc(C#CC5=CCCCC5)cc43)[C@@H](C(=O)O)[C@H]12 | 0.885 | 0.341 (inactive) | 0.139 | 0.0685 | 0.715 | 1.86 | 0.788 | 1.32 | -0.194 | 0.9 | 3.13 | 1.11 | 0.676 | 0.734 | 0.473 | 0.146 | -0.29 | 0.195 | 1.35 | -3.5 (inactive)
11 | O=C/C=C/c1ccc(Cl)cc1 | -1.04 | 0.411 (inactive) | -0.186 | -0.127 | -0.457 | -0.267 | -0.565 | -1.01 | 0.0502 | -0.184 | -0.318 | -1.36 | -0.195 | -0.991 | -0.329 | -0.236 | 2.19 | -0.283 | -0.488 | -0.712 (inactive)
